Source: PubChem
The list is not random: actives were taken first. Their share in the collection is about 1.2%.
RGS4-Gao reg: modulates binding of RGS4 to human Galphao | binding response (% of control), % at 10 µM | Multiplexed bead flow cytometry; actives lie on both sides | 220,000 tested, 0.33% active; in the data active = binding response below about 49% or above about 150%; inactive = in between;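 also: fluorescent Galphao activated with aluminum fluoride binding bead-coupled RGS4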
Target sequence (P09471 whole entry, looked up): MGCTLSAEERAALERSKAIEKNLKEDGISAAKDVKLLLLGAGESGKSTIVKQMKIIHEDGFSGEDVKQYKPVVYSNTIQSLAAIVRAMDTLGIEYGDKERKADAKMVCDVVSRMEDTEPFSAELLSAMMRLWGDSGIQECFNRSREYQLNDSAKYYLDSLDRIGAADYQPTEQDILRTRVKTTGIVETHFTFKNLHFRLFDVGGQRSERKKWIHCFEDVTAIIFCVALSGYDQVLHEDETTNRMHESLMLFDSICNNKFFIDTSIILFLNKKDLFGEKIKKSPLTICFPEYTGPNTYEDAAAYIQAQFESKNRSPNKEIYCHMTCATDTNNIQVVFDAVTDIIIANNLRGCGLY
Avidin fluor: avidin bead compound fluorescence profile | Avidin beads, compound fluorescence 488/530 nm, flow cytometry; hits give high values | fluorescence (KMESF) at 10 µM | 220,000 tested, 0.38% active; in the data active = fluorescence above about 47
RGS7-Gao reg: modulates binding of RGS7 to human Galphao. P09471. Multiplexed bead flow cytometry; actives lie on both sides. binding response (% of control), % at 10 µM. 220,000 tested, 0.35% active; in the data active = binding response below about 49% or above about 150%; inconclusive = no clear call, values can overlap the other calls; inactive = in between;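 also: fluorescent Galphao held in activated GDP-AlF4 state binding bead-coupled RGS7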
RGS8-Gao: human RGS8-Galphao interaction regulation; P09471; 220,000 tested, 0.34% active; response (percent of control binding), % at 10 µM; multiplexed bead flow cytometry, RGS8-Galphao binding; actives lie on both sides; AID 1423; in the data active = response below about 60% or above about 140%; inactive = in between;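 also: Galphao activated as the GDP aluminium fluoride complex binding bead-coupled RGS8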
RGS16-Gao: regulators of human RGS16-Galphao interaction; bead-based flow cytometry RGS16-Galphao binding, fluorescence; actives lie on both sides; binding response (% of control), % at 10 µM; 220,000 tested, 0.38% active; AID 1441;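 also: Galphao activated by GDP with aluminum fluoride before binding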
Target sequence (O15492 whole entry, looked up): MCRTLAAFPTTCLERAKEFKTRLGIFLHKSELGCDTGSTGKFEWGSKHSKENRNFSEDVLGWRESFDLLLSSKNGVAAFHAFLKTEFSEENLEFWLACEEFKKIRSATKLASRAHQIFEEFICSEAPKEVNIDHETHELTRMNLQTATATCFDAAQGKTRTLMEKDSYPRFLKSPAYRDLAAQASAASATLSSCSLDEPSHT
Target sequence (P09471 whole entry, looked up): as the sequence (P09471 whole entry, looked up) above
GSH fluor: compound fluoresces at 488/530 nm on GSH beads | fluorescence (KMESF) at 10 µM | 190,000 tested, 0.25% active | GSH beads flow cytometry, compound fluorescence 488/530 nm; hits give high values; in the data active = fluorescence above about 89;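 also: glutathione beads carrying GST-tagged Bcl family fusion proteins plus one bare bead set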
RGS-Gao: modulates binding between human RGS4 and Galphao. multiplexed bead flow cytometry, RGS–Galpha-o binding. AID 1504. RGS4–Galpha-o binding response, % at 10 µM. 1,600 tested, 99% active. shares compounds with RGS16-Gao;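 also: fluorescently labeled Galpha-o bound to GDP with aluminium fluoride binding biotinylated RGS beads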
Avidin counter: counter-screen: compounds disrupting biotin binding to avidin beads | streptavidin beads, fluorescein-biotin binding, flow cytometry | shares compounds with RGS16-Gao | 1,700 tested, under 10 active | inhibition, % at 10 µM;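 active = inhibition above 50%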;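 also: median green fluorescence of gated singlet beads compared with DMSO control wells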
RGS8-Gao single: RGS8-Galphao interaction regulation, single point confirmation. shares compounds with RGS16-Gao. bead-based flow cytometry RGS8-Galphao binding, fluorescence; actives lie on both sides. binding response (% of control), % at 10 µM. 1,700 tested, 3% active; in the data active = binding response below about 72% or above about 130%; inactive = in between;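 also: Galphao activated as GDP AlF4 complex before binding bead RGS8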
RGS7-Gao confirm: confirmation of regulators of human RGS7-Galphao interaction; shares compounds with RGS16-Gao; bead-based flow cytometry RGS7-Galphao binding; actives lie on both sides; response (percent of control binding), % at 10 µM; 1,700 tested, 7.8% active; AID 1837; in the data active = response below about 75% or above about 130%; inactive = in between;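 also: fluorescent Galphao activated with GDP and aluminum fluoride binding bead-coupled RGS7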
RGS16-Gao single: confirmation of regulators of human RGS16-Galphao interaction; bead-based flow cytometry, RGS16-Galphao binding; actives lie on both sides; shares compounds with RGS16-Gao; response (% of control binding), % at 10 µM; 1,700 tested, 4% active; in the data active = response below about 74% or above about 130%; inactive = in between;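 also: Galphao activated as the GDP aluminium fluoride complex binding bead-coupled RGS16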
RGS4-Gao confirm: confirmation of regulators of human RGS4-Galphao interaction | RGS4-Galphao binding, multiplexed bead flow cytometry; actives lie on both sides | shares compounds with RGS16-Gao | 1,700 tested, 4% active | binding response (% of control), % at 10 µM; in the data active = binding response below about 74% or above about 130%; inactive = in between
RGS19-Gao conf: RGS19-Galphao interaction regulation, single point confirmation | shares compounds with RGS16-Gao | bead-based flow cytometry RGS19-Galphao binding; actives lie on both sides | response (percent of control binding), % at 10 µM | 1,700 tested, 5% active | AID 1841; in the data active = response below about 50% or above about 160%; inactive = in between
A number is an active result; – = inactive; ? = inconclusive; · = not tested or not shown; [ ] = remark or other dose. Unless noted, no rule for the calls is given here.

SMILES	RGS4-Gao reg	Avidin fluor	RGS7-Gao reg	RGS8-Gao	RGS16-Gao	GSH fluor	RGS-Gao	Avidin counter	RGS8-Gao single	RGS7-Gao confirm	RGS16-Gao single	RGS4-Gao confirm	RGS19-Gao conf
Cc1ccc(C(=O)C(OC(=O)CCC(=O)Nc2cccc(C)c2)c2ccccc2)cc1 (configuration not stated)	–	–	–	–	–	–	·	·	·	·	·	·	·
CC(C)CC(NC(=O)C(CC(C)C)NC(=O)OC(C)(C)C)C(=O)O (configuration not stated)	·	·	·	·	·	–	·	–	–	–	–	–	–
CCOC(=O)c1[nH]c2cc(OC)c(OC)cc2c1NC(=O)CCN1CCSCC1	17	–	?	21	9.8	·	·	–	–	–	–	–	–
CSc1nc(-c2ccccc2)nn1S(=O)(=O)c1ccc(Cl)cc1	–	–	–	–	–	–	·	·	·	·	·	·	·
COC(=O)c1ccc(NC(=O)C2CCN(C(=O)c3cc(OC)c(OC)c(OC)c3)CC2)cc1	276.4[activator]	·	–	·	·	–	·	–	–	–	–	–	–
CC(C)n1nc(C(=O)OCC(=O)c2c[nH]c3ccccc23)c2ccccc2c1=O	·	·	·	·	·	–	·	–	–	–	–	–	–
Cn1cc([N+](=O)[O-])c(C(=O)Nc2ccc(-c3nc4ccccc4o3)cc2)n1	–	–	?	–	–	·	·	·	·	·	·	·	·
O=C(/C=C\Nc1ccc(Cl)cn1)c1ccc(Br)cc1	–	–	–	–	–	–	·	·	·	·	·	·	·
Cc1cc(N)n(-c2ccccn2)n1	–	–	?	–	–	·	·	·	·	·	·	·	·
CCOC(=O)N1CCC(NC(=O)CSc2cc(=O)n(C)c3ccccc23)CC1	–	–	–	140[activator]	–	–	110	–	–	–	–	–	–
Cc1ccc(C(=O)NC(O)C(Cl)Cl)cc1 (configuration not stated)	161[activator]	–	–	–	175[activator]	–	·	–	–	–	–	–	–
CSCC[C@H](NC(=O)COc1ccc(Cl)cc1)c1nc2ccccc2[nH]1	–	–	–	–	203[activator]	–	112	–	–	–	–	–	–
O=C(CNC(=O)Cc1ccccc1)NCC(=O)OCc1ccc(C(=O)c2ccccc2)cc1	–	–	–	–	–	–	·	·	·	·	·	·	·
COc1ccccc1/C=c1\sc2nc(-c3ccco3)nn2c1=O	·	·	·	·	·	–	·	–	–	–	–	–	–
COc1nc(N)c(S(=O)(=O)c2ccccc2)cc1C#N	–	–	–	145[activator]	–	–	124	–	–	–	–	–	–
COC(=O)Nc1nnc(/C=C/c2ccc(OC)cc2)s1	–	–	–	–	–	–	·	·	·	·	·	·	·
C=CCSc1nnc2c(n1)OC(c1c(C)[nH]n(-c3ccccc3)c1=O)Nc1ccccc1-2 (configuration not stated)	–	–	–	–	–	–	·	·	·	·	·	·	·
CCCNS(=O)(=O)c1ccc(OCC(=O)Nc2ccc3c(c2)OCO3)cc1	–	–	–	–	–	–	·	·	·	·	·	·	·
CC1CN(S(=O)(=O)c2ccc(C(=O)Nc3nnc(-c4ccccn4)o3)cc2)CC(C)O1 (configuration not stated)	15.3	–	-18.3	12.5	9.5	–	·	–	–	–	–	–	–
CN(C)[C@@H]1C(=O)C(C(=O)NCN2CCCC2)=C(O)[C@@]2(O)C(=O)C3=C(O)c4c(O)cccc4[C@@](C)(O)C3CC12 (some centres not stated)	21.5	–	8.3	18.4	–	–	·	–	53.1	25.9	54.5	60.3	35.3
O=C(OCc1cccc([N+](=O)[O-])c1)c1ccc2ccccc2n1	–	–	–	–	–	–	·	·	·	·	·	·	·
Cc1nnc(Nc2ccc3c(c2)ncn3C)c2ccccc12	–	–	–	146[activator]	–	–	115	–	–	–	–	–	–
Cc1cc(C)cc(C(=O)NCC(=O)OCc2c(C)noc2C)c1	15.7	–	-0.1	15.3	1.9	–	·	–	–	–	–	–	–
O=C(Cc1ccccc1[N+](=O)[O-])NCc1ccc(Cl)cc1Cl	–	–	–	–	–	–	·	·	·	·	·	·	·
O=C(NCc1ccco1)C1CCCN1C(=O)Nc1ccc(Cl)cc1 (configuration not stated)	–	–	–	–	–	–	·	·	·	·	·	·	·
SMILES	RGS4-Gao reg	Avidin fluor	RGS7-Gao reg	RGS8-Gao	RGS16-Gao	GSH fluor	RGS-Gao	Avidin counter	RGS8-Gao single	RGS7-Gao confirm	RGS16-Gao single	RGS4-Gao confirm	RGS19-Gao conf
CCc1c(C(=O)NNC(=S)NCCc2ccccc2)csc1C	–	–	–	–	–	148	·	·	·	·	·	·	·
O=C(CNC(=O)c1ccccc1)NCc1ccc(Cl)cc1	–	–	150[activator]	–	–	–	104	–	–	–	–	–	–
Cc1cc(C)n(CC(=O)n2c3c(c4ccccc42)CCCC3)n1	·	·	·	·	·	–	·	–	–	–	–	–	–
CCCCOC(=O)C1[C@H]2C(=O)N(c3ccccc3CC)C[C@]23C=C[C@H]1O3 (some centres not stated)	–	–	–	–	–	–	·	·	·	·	·	·	·
N#C/C(=C/c1cn(CC(=O)O)c2ccccc12)C(=O)NCc1ccccc1	–	–	–	–	–	–	·	·	·	·	·	·	·
CSCCNC(=O)Nc1c(-c2c(Cl)cccc2Cl)noc1C	–	–	?	–	–	·	·	·	·	·	·	·	·
Cc1ccc(N/C=C(/C#N)c2ccsc2)cc1	–	–	–	–	–	–	·	·	·	·	·	·	·
Fc1ccc(NC(=S)Nc2ccccc2N2CCOCC2)cc1Cl	–	–	?	–	–	–	·	·	·	·	·	·	·
Cc1cc(C(=O)NN)c(Cl)cc1Cl	20.9	–	?	26.8	12.7	·	·	–	–	–	–	–	–
Cc1[nH]c2ccccc2c1/C=N/NC(=S)NC(C)C	–	–	176[activator]	–	–	–	125	–	–	259[activator]	149[activator]	184[activator]	230[activator]
